We go through 1 compound from PubChem BioAssay AID2496 (Sanford-Burnham Center for Chemical Genomics, 2010).

In general, IC50 refers to the concentration needed to halve the response being measured.

This assay in a line: HTRF spectral interference by compounds, SAR follow-up, artefact control, biochemical, fluorescence ratio (AID 2496). To be noted: HTRF spectral interference counter-screen. In general terms: TR-FRET usually uses a lanthanide donor and a delayed reading to cut background.

Active and inactive are the calls of the source. Cut-off read from the data, not from the text of the source: active = IC50 below about 40 µM; inactive = the rest. A value given as a limit tells only on which side of the number the result lay.

`O=C(c1ccc2nc(-c3ccco3)c(-c3ccco3)nc2c1)N1CCC2(CC1)OCCO2`: the IC50 was > 50 µM (inactive).
